Only some compounds are listed: those with a hit (about 0.78% of all), similar ones and a draw of the others.
TCR activator – Activators of T cell receptors: qHTS campaign. primary human leukocytes, anti-CD3, IL-2 HTRF, 48 h. Potency, µM (doses to about 9.22 µM), for the others: at the top dose activation of IL-2 secretion, hits mostly activators. 330,000 tested, under 10 active; also: % of control where 0% means no effect
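Primary human leukocytes receive a-CD3 beads and test compound and are incubated 48 hr. Secreted IL-2 is then assayed by HTRF, measuring 665nm acceptor emission after 320nm excitation of the europium donor.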
RXFP1 antag – qHTS Assay for Antagonists of the Relaxin Receptor RXFP1 | Relaxin receptor 1 (Homo sapiens), Q9HBX9 | HEK293-RXFP1, relaxin-stimulated cAMP HTRF, 30 min; stronger effect = lower value | activity change, negative = inhibition, % at 57.5 µM | actives 0.59% (n = 350,000);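 active = activity change of -60% or lower, but not beyond a set lower limit; inconclusive = change between -60% and -40%, or beyond the set limit; inactive = change above -40%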; also: % is scaled to controls: 0 for no effect and ±100 for the full control effect
Target sequence (Q9HBX9 whole entry, looked up): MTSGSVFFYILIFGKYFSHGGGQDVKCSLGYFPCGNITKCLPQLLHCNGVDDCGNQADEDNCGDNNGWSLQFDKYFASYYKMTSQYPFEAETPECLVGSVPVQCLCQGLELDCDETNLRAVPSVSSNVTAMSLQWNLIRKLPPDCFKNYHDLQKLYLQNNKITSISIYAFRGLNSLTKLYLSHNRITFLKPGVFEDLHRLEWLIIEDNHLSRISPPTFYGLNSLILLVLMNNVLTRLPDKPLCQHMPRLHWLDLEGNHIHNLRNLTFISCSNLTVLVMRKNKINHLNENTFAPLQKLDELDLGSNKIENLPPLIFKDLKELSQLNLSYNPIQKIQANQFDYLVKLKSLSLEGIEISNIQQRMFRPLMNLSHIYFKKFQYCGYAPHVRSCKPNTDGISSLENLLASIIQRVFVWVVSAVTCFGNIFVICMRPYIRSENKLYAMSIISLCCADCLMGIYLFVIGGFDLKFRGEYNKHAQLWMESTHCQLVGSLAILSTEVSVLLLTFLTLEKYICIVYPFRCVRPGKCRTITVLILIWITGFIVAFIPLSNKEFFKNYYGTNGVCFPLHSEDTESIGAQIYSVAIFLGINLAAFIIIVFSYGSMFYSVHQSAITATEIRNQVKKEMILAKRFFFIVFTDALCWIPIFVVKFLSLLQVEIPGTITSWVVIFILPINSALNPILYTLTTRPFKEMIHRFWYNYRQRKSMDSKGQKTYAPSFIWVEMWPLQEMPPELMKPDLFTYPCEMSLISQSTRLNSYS
PINK1 modulator – A Quantitative High throughput Screen to Identify Chemical Modulators of PINK1 Expression. Potency, µM (titrated, usually from 76.6 µM), without a hit: top-dose activation (PINK1 increase), usual class: activators. PINK1 immunofluorescence, high-content cytometry, 24 h. actives 0.2% (n = 410,000); active = well fitted activation curve with a large enough effect; inconclusive = small, poorly fitted or top-dose-only effect; cell line not stated here; also: potency is read from the fitted curve at half-maximal effect; % of control where 0% means no effect; nearly all actives have a fitted effect of over 65% in size
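Fluorescence from anti-PINK1 antibody, together with nuclear and cell stains, was scanned on a laser-scanning cytometer. Before staining, stable-line cells were incubated 24 hours with compounds at 5 concentrations; primary antibody 12 h at 10 degrees C.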
RXFP1 ag – qHTS Assay for Agonists of the Relaxin Receptor RXFP1; Relaxin receptor 1 (Homo sapiens), Q9HBX9; HEK293T-RXFP1 cAMP TR-FRET, 30 min; response scale: percent of porcine relaxin response, buffer zero; Potency, µM (doses to about 57.5 µM), without a hit: top-dose activation, usual class: activators; actives 0.3% (n = 370,000); AID 2676, 2010; also: potency is read from the fitted curve at half-maximal effect; % is scaled to controls: 0 for no effect and ±100 for the full control effect; nearly all actives have a fitted effect of over 60% in size
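HEK293 cells stably expressing RXFP1, treated 30 min at 37C with compounds plus PDE4 inhibitor Ro 20174; cAMP measured by HTRF TR-FRET. Normalized to buffer and 29 nM porcine relaxin; EC50 by Hill fit.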
miR-21 act – qHTS Assay for Modulators of miRNAs and/orActivators of miR-21; HeLa miR-21 FLuc reporter, luciferase, 48 h; 340,000 tested, under 10 active; Potency, µM (titrated, usually from 38.3 µM), for the others: top-dose activity change, positive = activation, most hits filed as activators;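 also: % of control where 0% means no effect; miR-21 action dims this reporter so a rising signal means less miR-21 action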
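Compounds were titrated across several concentrations (up to approximately 40 uM) and incubated 48 hours with HeLa miR-21-FLuc reporter cells (miR-21 target sequence downstream of FLuc, endogenous miR-21). Readout was firefly luciferase luminescence after lytic detection reagent.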
IL2 activator – qHTS of IL-2 Activators | IL-2 activation reporter assay, cell-based qHTS; stimulated with anti-CD3/CD4/CD28 beads; in transgenic mouse T cells | activation, % (series mostly up to about 46 µM) | actives 0.065% (n = 360,000); in the data active = activation above about 50%; inconclusive = mostly about 30% to 49%; also: 0% is about no effect
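Screening format: compound pinned onto unstimulated transgenic mouse T cells, 60 min incubation, then anti-CD3/anti-CD4/anti-CD28 bead stimulation for 18 hours at 37 degrees C, followed by EGFP and DsRed detection.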
Numbers without * were called inactive; ? = inconclusive; . = no result shown; [ ] = dose if it differs, or a comment. Unless noted, calls follow the shape of the dose curve; as a rule, active = well fitted curve in the direction sought with a large enough effect; inconclusive = small, poorly fitted or top-dose-only effect, or another doubt; inactive = no such curve, though single readings can be large; an effect the other way counts as inactive or inconclusive.

SMILES | TCR activator | RXFP1 antag | PINK1 modulator | RXFP1 ag | miR-21 act | IL2 activator
Cn1c(=O)c2sccc2n2c(CCCC(=O)NCc3ccco3)nnc12 | -17% | 5 | 2% | 14µM* | 3% | 1
O=C(NC1CCCCC1)C1CCN(S(=O)(=O)c2cccc3nsnc23)CC1 | . | -4 | 10µM* | 0% | -5% | -2
Cc1ccccc1-n1c(SC(C)C(N)=O)nnc1-c1cccnc1 (stereo not given) | . | 1 | 10µM* | 2% | 2% | 2
COC(=O)c1cc(CNC(=O)c2ccccc2OC)cc(NC(=O)c2ccccc2F)c1 | . | . | 0% | . | . | .
O=C(CN1CCN(C(c2ccccc2)c2ccccc2)CC1)NCc1ccccc1 | . | -74* | 3% | -2% | 4% | 0
Cc1cc(C)cc(N(C(=O)c2snc(C(N)=O)c2N)C(C(=O)NCC2CCCO2)c2ccc(C)o2)c1 (stereo not given) | 4% | -61* | -2% | 0% | 18% | -1
Cc1cccc(C)c1N/C=C/c1onc(C)c1[N+](=O)[O-] | 9% | -7 | 40µM* | 3% | -5% | 1
Cc1oc(-c2ccccc2NC(=O)C2CCCO2)nc1CNC(=O)c1cc(Cl)ccc1F (stereo not given) | . | . | 1% | . | . | .
Cc1ncc2c(c1CNS(=O)(=O)N(C)C)CCN(C(=O)c1c(F)cccc1F)C2 | . | . | -1% | . | . | .
Cc1cccc(C(=O)NNC2=C(C(=O)C(F)(F)F)CCC2)c1O | 8% | 10 | 16µM* | -1% | -10% | 1
CC1Cc2ccccc2N1C(=O)CSC1=NCCS1 (stereo not given) | . | -7 | 11µM* | 0% | -16% | -3
COc1ccccc1OCC(=O)N(Cc1ccco1)Cc1ccccc1F | . | -62* | -1% | -2% | 2% | .
Cc1cc(C)c(OCC(=O)N(Cc2cccc(F)c2)Cc2ccco2)c(C)c1 | . | -102* | ? | 1% | ? | .
Cc1ccc(CNC(=O)CCCc2nnc3n(C)c(=O)c4sccc4n23)cc1 | . | 3 | -1% | ? | -6% | .
COc1cc(OC)cc(C(=O)Nc2ccc3oc(-c4cccc5c(Br)cccc45)nc3c2)c1 | . | 5 | -1% | 17% | -1% | .
N/C(=N\OC(=O)c1cccs1)C1(c2ccc(Cl)cc2Cl)CC1 | 4% | -115* | 1% | 1% | -3% | 4
COc1cc(C(=O)Nc2ccc3oc(-c4ccccc4)nc3c2)cc(OC)c1OC | . | -60* | -1% | 2% | ? | .
Cc1cccc(C)c1Nc1sc(C(=O)c2ccccc2)c(N)c1C(=O)Nc1ccc(F)cc1 | . | ? | 45µM* | 3% | 15% | .
Cc1cc(N/N=C/c2c(O)ccc3ccccc23)nc(-c2ccccc2O)n1 | -6%[46.1 µM] | -6 | 45µM* | -1% | -8% | 0
NC(=S)n1[nH]c(-c2ccc([N+](=O)[O-])cc2)c(N=Nc2ccc(Cl)cc2)c1=O | 6% | -10 | 11µM* | 0% | 1% | -6
COc1ccc2[nH]c3c(=O)n(Cc4ccc(C(=O)N5CCCCCC5)cc4)c(=S)[nH]c3c2c1 | 7% | -26 | 5% | 4% | -2% | 1
CC(=O)N1CCc2c(sc(NC(=O)C3CCCN3S(=O)(=O)c3cccs3)c2C(N)=O)C1 (stereo not given) | 1% | 0 | 1% | 1% | . | 3
COc1ccc(N(C)C(=S)Oc2ccc(C(=O)Nc3ccccc3)cc2)cc1 | . | . | . | 3% | 13% | .
COc1ccc(C2=CC(=O)N(Nc3ccccc3)C2=O)cc1 | 2% | ? | 9% | 2% | 18% | -5
O=C(CN1C(=O)C2CCCCC2C1=O)Nc1ccccc1N1CCCC1 (stereo not given) | -3% | -99* | 3% | -1% | . | 0
SMILES | TCR activator | RXFP1 antag | PINK1 modulator | RXFP1 ag | miR-21 act | IL2 activator
CCC(C(=O)Nc1ccccc1N1CCCC1)c1ccccc1 (stereo not given) | -8% | -68* | -2% | 0% | -3% | -5
CCOC(=O)N1CCC(n2c(=O)[nH]c3cc(Cl)ccc32)CC1 | . | -20 | . | . | . | .
COc1ccc(C=C2C=C(C(C)(C)C)C(=O)C(C(C)(C)C)=C2)cc1OC | 1% | -88* | 2% | 0% | 6% | -1
Cc1cnc(SCc2ccccn2)nc1C1CCCN(C(=O)c2cc3ccccc3oc2=O)C1 (stereo not given) | . | . | 0% | . | . | .
COc1ccc(-n2c(SC3CCOC3=O)nc3ccccc3c2=O)cc1Cl (stereo not given) | 0% | -2 | -1% | -3% | -3% | 0
Cc1ccc(C(=O)N/C(=C\c2ccc(-c3ccc(Br)cc3)o2)C(=O)NCCCN(C)C)cc1 | 1% | -61* | -1% | 2% | ? | -1
CN(Cc1ccon1)C(=O)c1cnn(-c2ncc3c(n2)-c2ccccc2CCC3)c1C1CC1 | . | . | 1% | . | . | .
CCn1c(-c2ccccc2F)nc2cc(NC(C)=O)cc(C(=O)N(C)Cc3c(C)nc4ccccn34)c21 | . | . | 0% | . | . | .
COc1ccc(N2C(=O)c3ccccc3NC2c2ccc(OC)c(CSc3ccccn3)c2)cc1 (stereo not given) | . | 13 | 10µM* | 18% | -47% | -2
O=C(Nc1ccc2oc(-c3ccccc3)nc2c1)c1ccc2c(c1)OCCO2 | -3% | -36 | 13µM* | 1% | -1% | -2
COc1ccc(-c2n(Cc3ccccc3)c3ccccc3[n+]2Cc2ccccc2)cc1 | -1% | ? | 11µM* | 1% | ? | -2
CCC1(C2CCN(Cc3ccc(OC)cc3)CC2)NC(=O)N(CC2COc3ccccc3O2)C1=O (stereo not given) | . | . | 0% | . | . | .
CN(c1ccccc1)c1ccc(/C=C/[N+](=O)[O-])cc1 | 0%[46.1 µM] | -108* | 0% | 0% | ? | 4
O=C(c1ccc(F)c(F)c1)N1CCOc2ccc(CN3CCN(CCO)CC3)cc2C1 | . | . | 0% | . | . | .
COc1ccc(/C=C2\CC/C(=C\c3ccc(OC)c(OC)c3)C2=O)cc1OC | 3%[46.1 µM] | -14 | 3% | 0% | -8% | -2
COc1cc(/C=C2\CC/C(=C\c3ccc(OCCO)c(OC)c3)C2=O)ccc1OCCO | -5% | 12 | 0% | 7% | -7% | 163*
O=C(CN1C(=O)C2CC=CCC2C1=O)Nc1ccccc1N1CCCC1 (stereo not given) | -2% | -15 | 0% | 0% | . | -2
